The nature of test [1]: A CellTox Green Cytotoxicity Assay to monitor cytotoxicity in HEK293 cells - 32 hour (AID 1224881). Also: nearly all actives have a fitted effect of over 40% in size. Also: potency is read from the fitted curve at half-maximal effect. In outline:
(§1)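 Real-time, in one plate: 600 HEK293 cells/well with dead-cell DNA dye, pinned compound after 5 h, 37 C incubation over 40 h; viable cells give no appreciable fluorescence.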

Test [2] can be described thus: A CellTox Green Cytotoxicity Assay to monitor cytotoxicity in HepG2 cells - 0 hour (AID 1224882). Also: nearly all actives have a fitted effect of over 35% in size. In outline:
(§2)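 Cytotoxicity was tracked as dead-cell DNA fluorescence in HepG2 cells treated with test compounds at 37 C; each time-point value comes from one kinetic series spanning 0, 8, 16, 24, 32 and 40 h.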

A short description of test [3]: A CellTox Green Cytotoxicity Assay to monitor cytotoxicity in HepG2 cells - 32 hour (AID 1224883). Also: nearly all actives have a fitted effect of over 50% in size. Also: potency is read from the fitted curve at half-maximal effect. In outline: as §2
The nature of test [4]: A CellTox Green Cytotoxicity Assay to monitor cytotoxicity in HEK293 cells - 8 hour (AID 1224884). Also: nearly all actives have a fitted effect of over 35% in size. The gist of the method: as §1
The nature of test [5]: qHTS RealTime-Glo MT Cell Viability Assay in HepG2 cells - 16 hour (AID 1224885). Also: nearly all actives have a fitted effect of over 50% in size. Also: potency is read from the fitted curve at half-maximal effect. In outline: (§3)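 Viability was tracked continuously by NanoLuc luminescence from prosubstrate reduced by living HepG2 cells, at successive time points over 40 h of compound exposure. Cells with reagent were preincubated 5 h at 37 °C before compound addition.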
In general terms: Quantitative high-throughput screening tests each substance at several concentrations.

The nature of test [6]: qHTS RealTime-Glo MT Cell Viability Assay in HEK293 cells - 24 hour (AID 1224886). Also: nearly all actives have a fitted effect of over 50% in size. Also: potency is read from the fitted curve at half-maximal effect. The gist of the method: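 Viability tracked continuously by luminescence as live cells reduce a prosubstrate for NanoLuc; HEK293 cells preincubated 5 h, compound-treated at 37 C, and read at 0, 8, 16, 24, 32 and 40 h.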
Test [7] can be described thus: qHTS RealTime-Glo MT Cell Viability Assay in HEK293 cells - 8 hour (AID 1224887). Also: nearly all actives have a fitted effect of over 50% in size. Also: potency is read from the fitted curve at half-maximal effect. The gist of the method:
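Kinetic, non-lysing viability readout. Seed HEK293 (600/well) with reagent, incubate 5 h at 37 C/5% CO2, pin 23 nL compound in DMSO, incubate at 37 C, read luminescence at 0, 8, 16, 24, 32, 40 h.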

A short description of test [8]: qHTS RealTime-Glo MT Cell Viability Assay in HepG2 cells - 0 hour (AID 1224889). Also: nearly all actives have a fitted effect of over 50% in size. Also: potency is read from the fitted curve at half-maximal effect. The gist of the method:
as §3

Test [9] in a line: A CellTox Green Cytotoxicity Assay to monitor cytotoxicity in HepG2 cells - 8 hour (AID 1224890). Also: nearly all actives have a fitted effect of over 45% in size. Also: potency is read from the fitted curve at half-maximal effect. The gist of the method:
as §2

Test [10] in a line: qHTS assay to identify small molecule antagonists of the androgen receptor (AR) signaling pathway using the MDA cell line in the presence of 0.5 nM R1881 - cell viability counter screen (AID 1259242). Also: nearly all actives have a fitted effect of over 45% in size. Also: potency is read from the fitted curve at half-maximal effect. The gist of the method: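 Cells seeded at 3,000/well and allowed 5 hr at 37C, 0% CO2 before compound transfer and R1881 (0.5 nM final) addition; 16 hr later, live-cell protease fluorescence indicated cytotoxicity.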

The target in test [11] is Estrogen receptor (Homo sapiens) (UniProt P03372). In words: qHTS assay to identify small molecule antagonists of the estrogen receptor alpha (ER-alpha) signaling pathway using the BG1 cell line in the presence of 0.1 nM 17-beta-estradiol (AID 1259244). Also: nearly all actives have a fitted effect of over 50% in size. Also: potency is read from the fitted curve at half-maximal effect. The gist of the method:
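Luciferase signal from VM7Luc4E2 ERE-reporter cells, co-dosed with test compound and 0.1 nM final 17beta-estradiol for 22 h, read with ONE-Glo.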

The nature of test [12]: qHTS assay to identify small molecule HDAC inhibitors (AID 1259364).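 Also: wild-type HCT-116 cells with endogenous class I/II HDAC activity; top concentration of the series differs between compounds; nearly all actives have a fitted effect of over 45% in size.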 In outline:
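HCT-116 wt cells, 1,500/well, overnight attach. Compounds (DMSO) 2 h, 37 °C. HDAC-Glo I/II, 30 min RT. Luminescence.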

The nature of test [13]: qHTS assay to identify small molecule HDAC inhibitors - cell viability counter screen (AID 1259365). In outline: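 HCT-116 wild-type, overnight attachment; 2hr drug exposure, 37C; CellTiter-Glo luminescent ATP readout after 30min RT.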
The nature of test [14]: qHTS assay to identify small molecule antagonists of the sonic hedgehog signaling (Shh) pathway - cell viability counter screen (AID 1259367). Also: nearly all actives have a fitted effect of over 55% in size. Also: potency is read from the fitted curve at half-maximal effect. In outline: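 Tox21 library chemicals were tested on a Gli1-Luc NIH/3T3 clone (2,000 cells/well) stimulated by conditioned medium; viability was quantified as fluorescence from CellTiter-Fluor reagent added at 23 hr.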
Test [15] can be described thus: qHTS assay to identify small molecule agonists of the sonic hedgehog signaling (Shh) pathway (AID 1259368; calls by dose curve;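 also: NIH/3T3-derived 3T3Gli1-Luc cells carrying a stable Gli1-driven firefly luciferase reporter; series mostly up to about 92 µM; nearly all actives have a fitted effect of over 15% in size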). The gist of the method:
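Following a 24 hr incubation with DMSO-dissolved compounds at 37 C, 5% CO2, Gli1-Luc NIH/3T3-derived cells received luciferase reagent for 30 min at room temperature prior to luminescence measurement.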

Test [16] can be described thus: qHTS assay to identify small molecule antagonists of the estrogen receptor alpha (ER-alpha) signaling pathway using the BG1 cell line in the presence of 0.1 nM 17-beta-estradiol - cell viability counter screen (AID 1259241). Also: nearly all actives have a fitted effect of over 40% in size. Also: potency is read from the fitted curve at half-maximal effect. The gist of the method: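 Following 5 days in phenol red-free medium with charcoal-stripped serum, VM7Luc4E2 cells received test compounds alongside 0.1 nM 17beta-estradiol (final) at 37C for 22 hr. Live cells were then quantified via protease-substrate fluorescence.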

Test [17] can be described thus: qHTS assay to identify small molecule agonists of the sonic hedgehog signaling (Shh) pathway - cell viability counter screen (AID 1259366). Also: nearly all actives have a fitted effect of over 50% in size. In outline:
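Compounds in DMSO were pin-transferred onto 3T3 Gli1-Luc cells that had settled 4hr; plates then stood 24hr at 37C and 5% CO2. One hour before the end, CellTiter-Fluor was added and fluorescence recorded.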

Test [18] can be described thus: A CellTox Green Cytotoxicity Assay to monitor cytotoxicity in HEK293 cells - 16 hour (AID 1224888). Also: nearly all actives have a fitted effect of over 35% in size. Also: potency is read from the fitted curve at half-maximal effect. The gist of the method:
as §1

Test [19] deals with Androgen receptor (Homo sapiens) (UniProt P10275). In words: qHTS assay to identify small molecule antagonists of the androgen receptor (AR) signaling pathway using the MDA cell line in the presence of 0.5 nM R1881 (AID 1259243). Also: nearly all actives have a fitted effect of over 50% in size. The gist of the method: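 Luminescence from an AR/GR-responsive MMTV-luciferase construct in MDA-kb2 breast carcinoma cells, read 30 min after ONE-Glo, following 16 hr co-treatment with compounds and 0.5 nM R1881.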

Records with an inconclusive call do not appear. The source made the active and inactive calls. Unless noted, calls follow the shape of the dose curve; as a rule, active = well fitted curve in the direction sought with a large enough effect in the repeat runs; inconclusive = weak or mixed curves; inactive = no such curve, though single readings can be large; an effect the other way counts as inactive or inconclusive.

Sequence of Estrogen receptor (Homo sapiens) (P03372 whole entry, looked up): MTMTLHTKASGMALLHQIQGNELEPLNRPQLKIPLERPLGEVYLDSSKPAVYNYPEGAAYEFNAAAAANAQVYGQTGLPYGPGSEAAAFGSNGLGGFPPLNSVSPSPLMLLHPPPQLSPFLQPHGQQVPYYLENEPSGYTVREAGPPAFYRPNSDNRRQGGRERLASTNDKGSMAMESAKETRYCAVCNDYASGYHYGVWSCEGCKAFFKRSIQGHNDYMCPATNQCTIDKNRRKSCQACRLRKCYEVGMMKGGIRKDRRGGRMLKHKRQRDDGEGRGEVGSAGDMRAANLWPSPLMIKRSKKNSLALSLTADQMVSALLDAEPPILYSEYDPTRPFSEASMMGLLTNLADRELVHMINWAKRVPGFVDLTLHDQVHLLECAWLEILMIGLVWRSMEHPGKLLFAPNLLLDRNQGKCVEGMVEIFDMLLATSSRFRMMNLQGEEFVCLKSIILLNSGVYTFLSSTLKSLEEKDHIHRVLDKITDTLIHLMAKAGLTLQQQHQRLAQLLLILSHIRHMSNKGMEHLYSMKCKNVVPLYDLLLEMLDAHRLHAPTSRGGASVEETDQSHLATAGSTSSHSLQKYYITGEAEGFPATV
Sequence of Androgen receptor (Homo sapiens) (P10275 whole entry, looked up): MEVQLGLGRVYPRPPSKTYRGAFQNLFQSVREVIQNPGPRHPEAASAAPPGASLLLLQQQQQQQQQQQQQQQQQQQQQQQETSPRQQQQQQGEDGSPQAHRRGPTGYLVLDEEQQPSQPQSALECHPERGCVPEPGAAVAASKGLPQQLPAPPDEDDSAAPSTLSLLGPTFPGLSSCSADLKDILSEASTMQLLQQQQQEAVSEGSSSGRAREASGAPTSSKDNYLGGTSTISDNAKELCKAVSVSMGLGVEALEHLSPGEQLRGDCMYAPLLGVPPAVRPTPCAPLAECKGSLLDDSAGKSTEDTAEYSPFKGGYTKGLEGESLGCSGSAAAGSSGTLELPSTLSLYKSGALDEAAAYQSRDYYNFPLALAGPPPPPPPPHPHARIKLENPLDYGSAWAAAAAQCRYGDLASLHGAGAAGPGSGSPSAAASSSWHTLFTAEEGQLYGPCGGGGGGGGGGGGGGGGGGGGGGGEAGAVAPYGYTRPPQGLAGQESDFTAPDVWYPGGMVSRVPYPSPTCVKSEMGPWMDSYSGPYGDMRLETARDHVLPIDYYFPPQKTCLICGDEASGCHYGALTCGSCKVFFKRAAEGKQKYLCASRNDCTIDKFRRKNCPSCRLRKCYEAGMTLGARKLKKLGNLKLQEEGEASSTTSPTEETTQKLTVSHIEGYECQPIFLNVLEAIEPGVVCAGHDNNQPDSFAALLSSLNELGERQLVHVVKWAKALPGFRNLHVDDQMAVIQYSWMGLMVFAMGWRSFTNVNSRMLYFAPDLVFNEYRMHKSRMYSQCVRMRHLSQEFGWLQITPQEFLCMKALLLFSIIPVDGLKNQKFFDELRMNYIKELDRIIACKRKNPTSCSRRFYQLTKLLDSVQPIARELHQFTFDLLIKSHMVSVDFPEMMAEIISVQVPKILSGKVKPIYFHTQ

`CCC(C)c1cccc(C(C)CC)c1O` (centres undefined): the Potency in test [1] is 30.9 µM (active); in [3] it was 19.5 µM (active); in test [9], 19.5 µM (active). The Potency entry in test [2], in test [4], in [5], in [6], in [7] and in test [8] was “inactive” in each case. Moreover, the Potency result in test [10], in test [11], in test [12], in test [13], in test [14] and in test [15] was “inactive” in each case.

Consider `BrCC(Br)(Br)Br`, for which the Potency entry in test [1], in [2], in [3], in [4], in test [5] and in [8] was “inactive” in each case. The Potency entry in test [9], in test [16], in test [10], in [11], in test [12] and in test [17] was “inactive” each time. The Potency entry in [14] and in test [15] was “inactive” throughout. Further, the values for the Potency in test [6] and in test [7] were 45.3 µM (active) and 16.1 µM (active), respectively.

With `CCNc1nc(NC(C)C(C)C)nc(SC)n1` (centres undefined), the Potency entry in test [1], in test [2], in test [3], in test [4], in [5] and in test [7] was “inactive” each time. For the same compound, the Potency result in test [18], in [8], in test [9], in [16], in [10] and in [11] was “inactive” throughout. For the same compound, the Potency result in [12], in test [13], in test [17], in [14] and in [15] was “inactive” in each case.

On to `CCOC(=O)Cc1ccccc1`, for which the Potency entry in test [1], in test [2], in [3], in [4], in [5] and in test [7] was “inactive” in each case. Moreover, the Potency result in test [18], in test [8], in [9], in test [16], in [10] and in test [19] was “inactive” each time. For the same compound, the Potency result in test [11], in test [12], in test [13], in test [17], in [14] and in test [15] was “inactive” in each case.

For `COc1cnc(OC)n2nc(NS(=O)(=O)c3c(OCC(F)F)cccc3C(F)(F)F)nc12`, the Potency result in [1], in [2], in test [3], in test [4], in [5] and in [6] was “inactive” throughout. Further, the Potency entry in test [7], in test [8], in test [9], in test [16], in test [10] and in test [11] was “inactive” each time. The Potency result in test [12], in test [13], in test [14] and in test [15] was “inactive” each time.

Regarding `CNC(=O)/C=C(\C)OP(=O)(OC)OC`, the Potency entry in test [1], in [2], in test [3], in test [4], in test [5] and in test [7] was “inactive” each time. Further, the Potency result in test [18], in [8], in test [9], in test [16], in test [10] and in [11] was “inactive” throughout. The Potency entry in test [12], in test [13], in test [17], in test [14] and in test [15] was “inactive” each time.

In the case of `CC(C)[C@@H](Nc1ccc(C(F)(F)F)cc1Cl)C(=O)OC(C#N)c1cccc(Oc2ccccc2)c1` (some centres undefined), the Potency entry in test [1], in [2], in test [3], in test [4], in test [5] and in test [6] was “inactive” throughout. Also, the Potency entry in test [18], in test [8], in test [9], in test [16], in test [10] and in test [11] was “inactive” in each case. The Potency result in test [12], in test [17], in test [14] and in test [15] was “inactive” in each case.

`N#Cc1ccc(N(CC(N)=O)CC(F)(F)F)cc1C(F)(F)F`: the Potency result in test [1], in test [2], in [3], in test [4], in [5] and in [6] was “inactive” in each case. Moreover, the Potency result in test [7], in [8], in [9], in test [16], in [10] and in test [11] was “inactive” throughout. Besides, the Potency result in [12], in test [17], in test [14] and in test [15] was “inactive” in each case.

For `C=CC(=C)C`, the Potency result in test [1], in [2], in test [3], in test [4], in [5] and in test [7] was “inactive” throughout. Besides, the Potency result in test [18], in [8], in test [9], in test [16], in test [10] and in [11] was “inactive” each time. Besides, the Potency result in test [12], in test [13], in test [17], in test [14] and in [15] was “inactive” each time.

For the compound `CC#C[C@]1(O)CC[C@H]2[C@@H]3C[C@H](C)C4=CC(=O)CC[C@]4(C)[C@H]3CC[C@@]21C`, the Potency entry in test [1], in test [2], in test [3], in [4], in [5] and in test [7] was “inactive” throughout. Besides, the Potency result in test [18], in test [9], in test [16], in test [10], in test [19] and in [11] was “inactive” throughout. In addition, the Potency entry in [12], in test [13], in test [17], in test [14] and in [15] was “inactive” in each case. In addition, in [8], the Potency is 2.68 µM (active).

For the compound `O=C(O)[C@H](O)[C@@H](O)C(=O)O`, the Potency entry in [1], in test [2], in test [3], in test [4], in test [5] and in [7] was “inactive” each time. Further, the Potency entry in test [18], in test [8], in test [9], in [16], in test [10] and in test [11] was “inactive” in each case. The Potency entry in [12], in test [14] and in test [15] was “inactive” each time.

In the case of `[O]=[Cr][O][Cr]=[O]`, the Potency entry in [1], in test [2], in test [3], in test [4], in [5] and in test [6] was “inactive” each time. The Potency result in test [7], in test [8], in test [9], in test [16], in test [10] and in [11] was “inactive” throughout. In addition, the Potency result in [12], in test [13], in [14] and in test [15] was “inactive” each time.

Take `C=CCBr`: the Potency result in test [1], in [2], in test [3], in test [4], in test [5] and in [6] was “inactive” in each case. For the same compound, the Potency entry in [7], in [8], in [9], in test [16], in [10] and in test [11] was “inactive” each time. The Potency entry in [12], in test [14] and in test [15] was “inactive” throughout.

As for `Cc1ccc(C)c2ccccc12`, the Potency in [1] is 38.9 µM (active). Further, the Potency result in test [2], in [3], in test [4], in test [5], in test [6] and in test [8] was “inactive” each time. The Potency entry in [9], in test [16], in test [10], in test [19], in [12] and in [13] was “inactive” throughout. Besides, the Potency entry in [17], in [14] and in test [15] was “inactive” throughout.

Regarding `CCC[CH2][Sn]([CH2]CCC)([O]C(C)=O)[O]C(C)=O`, the Potency is 0.392 µM (active) in test [1]; 0.221 µM (active) in test [3]; 0.554 µM (active) in [5]; 0.0879 µM (active) in [6]; 4.4 µM (active) in test [18]; 0.692 µM (active) in [16]. In addition, the Potency in test [10] is 0.347 µM (active); in test [11] it was 0.617 µM (active); in test [14], 27.6 µM (active). The Potency result in [2], in test [4], in [8], in [9], in test [12] and in [13] was “inactive” each time. In addition, in test [15], the Potency entry is “inactive”.

The values are drawn from PubChem BioAssay (Tox21).
